According to PubChem BioAssay (NCI):
The panel holds about 79,000 compounds, 15% with a hit somewhere; the sample as a whole holds those more often. The source made the active and inactive calls. Cut-off read from the data, not from the text of the source: active = growth inhibition above about 70%; inactive = the rest.

Experiment: NCI Yeast Anticancer Drug Screen. Data for the bub3 strain (AID 167)
Settings: S. cerevisiae bub3 mutant strain, at 50.0 µM (retest, dose inferred, filed as 5.0), hits give high values
How it was run: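 Mutant yeast screening strain plus compound; vehicle-treated cultures serve as the 0% inhibition reference.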

Row | Structure (SMILES) | growth inhibition
1 | Cc1ccc(O)c(C(c2cc(C)ccc2O)c2ccccc2Cl)c1 | 99% (active)
2 | O=c1ssc(=Nc2ccc(Cl)cc2)n1-c1ccc(Cl)cc1 | 99% (active)
3 | CC(=O)OC1CCC2(C)C(CCC3C4=CCC(C5COC(=O)C5)C4(C)CCC32)C1 (stereo not given) | 91% (active)
4 | CCN(CC)CCCC(C)Nc1cc(F)cc2cccnc12 (stereo not given) | 41% (inactive)
5 | CC1CN(CCCN2c3ccccc3Sc3ccc(Cl)cc32)C(C)(C)C1 (stereo not given) | 100% (active)
6 | O=S(=O)(O)c1ccc2c(c1)C1C(C3C2C2(Cl)C(Cl)=C(Cl)C3(Cl)C2(Cl)Cl)C2(Cl)C(Cl)=C(Cl)C1(Cl)C2(Cl)Cl (stereo not given) | 91% (active)
7 | OC(CN1CCC(c2ccccc2)CC1)c1ccc(Br)cc1 (stereo not given) | 93% (active)
8 | CCOC(=O)/C(C#N)=C\c1cccc2ccccc12 | 40% (inactive)
9 | COc1ccc2c(c1)CCC(N1CCCC(O)C1)C2 (stereo not given) | 99% (active)
10 | COc1cccc(N2CCN(CC(O)COc3cc4c(c5c3CCCC5)CCCC4)CC2)c1 (stereo not given) | 95% (active)
11 | CC(=O)Oc1ccc(Cl)cc1Cc1cc(Cl)ccc1OC(C)=O | 88% (active)
12 | CC(O)c1c2c(cc3c1CC1(C3)Cc3cc4c(c(C(C)O)c3C1)CCC4)CCC2 (stereo not given) | 97% (active)
13 | O=c1c2ccccc2nc(-c2ccccc2)n1NC(=S)Nc1ccc(Cl)cc1[N+](=O)[O-] | 29% (inactive)
14 | O=C(CCCN1CCc2[nH]c3cc(F)ccc3c2C1)c1ccc(F)cc1 | 98% (active)
15 | OC(C(=Nc1ccccc1)c1ccccc1)c1ccccc1 (stereo not given) | 98% (active)
16 | N#CC1CCCC(Cc2ccccc2)(c2ccccc2)C1=O (stereo not given) | 96% (active)
17 | CC(OC(=O)Nc1cccc(Cl)c1)c1ccccc1 (stereo not given) | 99% (active)
18 | O=C(O)/C=C/c1c2ccccc2cc2ccccc12 | 96% (active)
19 | Cc1c[nH]c2c(O)cc3c(c12)[C@H](CCl)CN3C(=O)c1cc2cc(NC(=O)Nc3ccc4[nH]c(C(=O)N5C[C@@H](CCl)c6c5cc(O)c5[nH]cc(C)c65)cc4c3)ccc2[nH]1 | 56% (inactive)
20 | Cc1ccc(S(=O)(=O)OC(C=O)C(O)C(O)COC(c2ccccc2)(c2ccccc2)c2ccccc2)cc1 (stereo not given) | 98% (active)

Row | Structure (SMILES) | growth inhibition
21 | COc1cc2c(cc1C(C)C)CCC1C(C)(C#N)CCCC21C (stereo not given) | -10% (inactive)
22 | Fc1ccc(NC(=S)SCc2ccc(Cl)c(Cl)c2)c(F)c1 | 98% (active)
23 | COC(=O)/C=C(\NC1CC(OC2C[C@](O)(C(C)=O)Cc3c(O)c4c(c(O)c32)C(=O)c2c(OC)cccc2C4=O)OC(C)C1O)C(=O)OC (stereo not given in full) | 98% (active)
24 | O=C1CSC(=S)N1c1ccc(F)cc1F | 84% (active)
25 | CS(=O)(=O)OCCN(CCOS(C)(=O)=O)c1ccc(C=Nc2ccc3ccccc3c2)c(Cl)c1 | -9% (inactive)
26 | CN(C)C(=O)Nc1ccc(Cc2ccc(NC(=O)N(C)C)cc2)cc1 | -20% (inactive)
27 | O=c1c(Cl)c(Cl)c(=O)c2sc3cc(Cl)ccc3[nH]c1=2 | 19% (inactive)
28 | O=S(=O)(O)C(O)c1ccc2ccc3cccc4ccc1c2c34 (stereo not given) | 94% (active)
29 | N#Cc1cc([N+](=O)[O-])ccc1NC(=O)/C(=N/N)C(C(=O)c1ccc(Cl)c(Cl)c1)C1OC(=O)c2ccccc21 (stereo not given) | 11% (inactive)
30 | O=C(Nc1ccc(Cl)c(Cl)c1Cl)Oc1c(Cl)c(Cl)c(Cl)c(Cl)c1Cl | 99% (active)
31 | O=[N+]([O-])c1cc(Cl)cc2c1nc(NCCO)c1ccccc12 | 85% (active)
32 | CCNc1nc(C(F)(F)F)nc2nc[nH]c12 | -4% (inactive)
33 | CC1CCN(CCOC(=O)C(c2ccccc2)C2C=CCCC2)C1 (stereo not given) | 55% (inactive)
34 | CCOC(=O)c1c(N)sc2c1CCCCC2 | -42% (inactive)
35 | CC(C(O)Cc1ccccc1)N(C)N=Nc1ccc([N+](=O)[O-])cc1 (stereo not given) | 92% (active)
36 | O=[N+]([O-])c1ccc(/C=c2\sc3scc(-c4ccc([N+](=O)[O-])cc4)[n+]3\c2=C/c2ccc([N+](=O)[O-])cc2)cc1 | 99% (active)
37 | Oc1cc(C(c2ccccc2)c2ccccc2)c2ccccc2c1O | 2% (inactive)
38 | CC1=CC2OC3CC4OC(=O)/C=C/C=C/C(C(C)O)OCC(=O)C(C)CC(=O)OCC2(CC1)C4(C)C31CO1 (stereo not given) | 99% (active)
39 | CC(NNC(=S)N1CCCCCC1)c1cc2ccccc2cn1 (stereo not given) | 96% (active)
40 | CC(C)C1=CC23CCC4C(C)(C(=O)O)CCCC4(C)C2CC1C1C(=O)C=CC(=O)C13 (stereo not given) | 96% (active)

Same assay, conditions: S. cerevisiae bub3 mutant strain, at 50.0 µM, hits give high values

Row | Structure (SMILES) | growth inhibition
41 | Cc1ccc(O)c(C(c2cc(C)ccc2O)c2ccccc2Cl)c1 | 98.5% (active)
42 | O=c1ssc(=Nc2ccc(Cl)cc2)n1-c1ccc(Cl)cc1 | 99.5% (active)
43 | CC(=O)OC1CCC2(C)C(CCC3C4=CCC(C5COC(=O)C5)C4(C)CCC32)C1 (stereo not given) | 59.8% (inactive)
44 | CCN(CC)CCCC(C)Nc1cc(F)cc2cccnc12 (stereo not given) | 88.3% (active)
45 | CC1CN(CCCN2c3ccccc3Sc3ccc(Cl)cc32)C(C)(C)C1 (stereo not given) | 99.3% (active)
46 | O=S(=O)(O)c1ccc2c(c1)C1C(C3C2C2(Cl)C(Cl)=C(Cl)C3(Cl)C2(Cl)Cl)C2(Cl)C(Cl)=C(Cl)C1(Cl)C2(Cl)Cl (stereo not given) | 88.6% (active)
47 | OC(CN1CCC(c2ccccc2)CC1)c1ccc(Br)cc1 (stereo not given) | 82.7% (active)
48 | CCOC(=O)/C(C#N)=C\c1cccc2ccccc12 | 96.2% (active)
49 | COc1ccc2c(c1)CCC(N1CCCC(O)C1)C2 (stereo not given) | 91.2% (active)
50 | COc1cccc(N2CCN(CC(O)COc3cc4c(c5c3CCCC5)CCCC4)CC2)c1 (stereo not given) | 95% (active)
51 | CC(=O)Oc1ccc(Cl)cc1Cc1cc(Cl)ccc1OC(C)=O | 94.5% (active)
52 | CC(O)c1c2c(cc3c1CC1(C3)Cc3cc4c(c(C(C)O)c3C1)CCC4)CCC2 (stereo not given) | 87.2% (active)
53 | O=c1c2ccccc2nc(-c2ccccc2)n1NC(=S)Nc1ccc(Cl)cc1[N+](=O)[O-] | 71.4% (active)
54 | O=C(CCCN1CCc2[nH]c3cc(F)ccc3c2C1)c1ccc(F)cc1 | 91.7% (active)
55 | OC(C(=Nc1ccccc1)c1ccccc1)c1ccccc1 (stereo not given) | 97.8% (active)
56 | N#CC1CCCC(Cc2ccccc2)(c2ccccc2)C1=O (stereo not given) | 98.7% (active)
57 | CC(OC(=O)Nc1cccc(Cl)c1)c1ccccc1 (stereo not given) | 99.7% (active)
58 | O=C(O)/C=C/c1c2ccccc2cc2ccccc12 | 97.3% (active)
59 | Cc1c[nH]c2c(O)cc3c(c12)[C@H](CCl)CN3C(=O)c1cc2cc(NC(=O)Nc3ccc4[nH]c(C(=O)N5C[C@@H](CCl)c6c5cc(O)c5[nH]cc(C)c65)cc4c3)ccc2[nH]1 | -0.05% (inactive)
60 | Cc1ccc(S(=O)(=O)OC(C=O)C(O)C(O)COC(c2ccccc2)(c2ccccc2)c2ccccc2)cc1 (stereo not given) | 88.5% (active)

Row | Structure (SMILES) | growth inhibition
61 | COc1cc2c(cc1C(C)C)CCC1C(C)(C#N)CCCC21C (stereo not given) | 45.1% (inactive)
62 | Fc1ccc(NC(=S)SCc2ccc(Cl)c(Cl)c2)c(F)c1 | 99% (active)
63 | COC(=O)/C=C(\NC1CC(OC2C[C@](O)(C(C)=O)Cc3c(O)c4c(c(O)c32)C(=O)c2c(OC)cccc2C4=O)OC(C)C1O)C(=O)OC (stereo not given in full) | 74.2% (active)
64 | O=C1CSC(=S)N1c1ccc(F)cc1F | 83.8% (active)
65 | CS(=O)(=O)OCCN(CCOS(C)(=O)=O)c1ccc(C=Nc2ccc3ccccc3c2)c(Cl)c1 | 5.85% (inactive)
66 | CN(C)C(=O)Nc1ccc(Cc2ccc(NC(=O)N(C)C)cc2)cc1 | 7.95% (inactive)
67 | O=c1c(Cl)c(Cl)c(=O)c2sc3cc(Cl)ccc3[nH]c1=2 | 95.5% (active)
68 | O=S(=O)(O)C(O)c1ccc2ccc3cccc4ccc1c2c34 (stereo not given) | 97.5% (active)
69 | N#Cc1cc([N+](=O)[O-])ccc1NC(=O)/C(=N/N)C(C(=O)c1ccc(Cl)c(Cl)c1)C1OC(=O)c2ccccc21 (stereo not given) | 92.4% (active)
70 | O=C(Nc1ccc(Cl)c(Cl)c1Cl)Oc1c(Cl)c(Cl)c(Cl)c(Cl)c1Cl | 98.5% (active)
71 | O=[N+]([O-])c1cc(Cl)cc2c1nc(NCCO)c1ccccc12 | 79.9% (active)
72 | CCNc1nc(C(F)(F)F)nc2nc[nH]c12 | 3.4% (inactive)
73 | CC1CCN(CCOC(=O)C(c2ccccc2)C2C=CCCC2)C1 (stereo not given) | 36.5% (inactive)
74 | CCOC(=O)c1c(N)sc2c1CCCCC2 | 50.4% (inactive)
75 | CC(C(O)Cc1ccccc1)N(C)N=Nc1ccc([N+](=O)[O-])cc1 (stereo not given) | 72.7% (active)
76 | O=[N+]([O-])c1ccc(/C=c2\sc3scc(-c4ccc([N+](=O)[O-])cc4)[n+]3\c2=C/c2ccc([N+](=O)[O-])cc2)cc1 | 54.1% (inactive)
77 | Oc1cc(C(c2ccccc2)c2ccccc2)c2ccccc2c1O | 98.2% (active)
78 | CC1=CC2OC3CC4OC(=O)/C=C/C=C/C(C(C)O)OCC(=O)C(C)CC(=O)OCC2(CC1)C4(C)C31CO1 (stereo not given) | 91.8% (active)
79 | CC(NNC(=S)N1CCCCCC1)c1cc2ccccc2cn1 (stereo not given) | 83.5% (active)
80 | CC(C)C1=CC23CCC4C(C)(C(=O)O)CCCC4(C)C2CC1C1C(=O)C=CC(=O)C13 (stereo not given) | 96.9% (active)
